High-throughput results as filed in PubChem.
IP6K1 inh = IP6K1 kinase inhibition; Q92551; IP6K1 kinase, ADP-Glo luminescence, 2 h; active compounds read low; activity change, % (series mostly up to about 58 µM); 0.81% of 140,000 active; in the data active means activity change below about -25%
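ADP-Glo luminescence measures ADP made by human IP6K1 during a 2 h RT reaction with ATP/IP6 (mix at 1.3 mM/130 uM); top library doses 57.5 and 19.1 uM final.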
SNCA expr inhib = reduces expression of the alpha-synuclein gene; HEK-293 SNCA-luciferase knock-in, luminescence, 24 h; Potency, µM (top dose mostly 57.2 µM), actives largely listed as inhibitors; 0.17% of 140,000 active; further: nearly all actives have a fitted effect of over 45% in size
GPT2 inh = inhibitors of human GPT2 alanine aminotransferase | Q8TD30 | 0.25% of 100,000 active | Recombinant GPT2, coupled pyruvate oxidase/HRP Amplex Red fluorescence | Potency, µM (series often up to 57.7 µM), usual class: inhibitors; further: nearly all actives have a fitted effect of over 60% in size
Target sequence (Q8TD30 whole entry, looked up): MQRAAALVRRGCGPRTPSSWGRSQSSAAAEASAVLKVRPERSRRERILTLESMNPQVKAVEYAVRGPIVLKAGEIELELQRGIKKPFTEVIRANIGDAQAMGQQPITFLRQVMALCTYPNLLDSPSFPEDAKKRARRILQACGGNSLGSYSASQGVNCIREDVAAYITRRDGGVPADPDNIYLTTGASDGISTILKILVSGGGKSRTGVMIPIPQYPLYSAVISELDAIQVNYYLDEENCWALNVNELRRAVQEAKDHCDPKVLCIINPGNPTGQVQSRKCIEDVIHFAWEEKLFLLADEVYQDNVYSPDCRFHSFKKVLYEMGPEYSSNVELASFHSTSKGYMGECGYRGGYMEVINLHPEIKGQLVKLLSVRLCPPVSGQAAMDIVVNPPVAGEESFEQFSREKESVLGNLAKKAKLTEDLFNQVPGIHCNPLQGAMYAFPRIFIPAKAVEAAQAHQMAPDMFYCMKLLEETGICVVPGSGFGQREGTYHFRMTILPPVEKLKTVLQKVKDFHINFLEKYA
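GPT2 10ng/uL, a-KG 250uM, L-Ala 2mM, HEPES pH7.5 + 0.0001% Tween; 30 min RT. Then Amplex mix (PO/HRP/ThPP), 30 min RT dark, fluorescence. AOA 50uM used as positive control.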
SNCA viab count = cell viability loss counter-screen | HEK-293-SNCA-luc viability, GF-AFC fluorescence, 24 h | Potency, µM (doses to about 57.1 µM), most hits filed as cytotoxic | 0.12% of 150,000 active; further: nearly all actives have a fitted effect of over 30% in size
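Cytotoxicity counterscreen: after 24 h compound treatment of genome-edited SNCA-luciferase HEK-293 cells, live-cell protease substrate GF-AFC read by fluorescence after 30 min; activity scaled between DMSO (0%) and medium-only (-100%), curves Hill-fitted.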
IP6K1 conf = confirmation of human IP6K1 inhibitors | shares compounds with IP6K1 inh | recombinant IP6K1 kinase, ADP-Glo luminescence, 2 h | Potency, µM (highest dose often 49 µM), usual class: inhibitors | 13% of 1,200 active; further: nearly all actives have a fitted effect of over 65% in size
Of the large screens only hits and unclear results are named; the others gave an inactive call (follow-up assays come after a bar, where shown); ! = not active in a repeat. Only some compounds are listed: those with a hit (about 1.1% of all), similar ones and a draw of the others. Unless noted, the call rests on the fitted dose curve; in most records, active means well fitted curve in the direction sought with a large enough effect; inconclusive means small, poorly fitted or top-dose-only effect, or another doubt; inactive means no such curve, though single readings can be large; an effect the other way counts as inactive or inconclusive.

CN1CCN(C(=O)Cc2c[nH]c3ncc(-c4ccccc4Oc4ccccc4)cc23)CC1	IP6K1 inh -27.7 | IP6K1 conf inactive
O=C(N1CCCCC1Cc1ccccc1)n1cc(-c2ccc(-c3ccccc3)cc2)nn1 (centres undefined)	none (no result: SNCA expr inhib)
CCOc1ccc(CN(CCc2ccc3c(c2)OCO3)Cc2cccc(OC)c2)cc1	IP6K1 inh -31.2 (no result: GPT2 inh) | IP6K1 conf inactive
CCN1CCN(C(=O)Cc2ccc(Nc3ncc(F)c(Nc4ccc(C(=O)Nc5ccccc5Cl)cc4)n3)cc2)CC1	IP6K1 inh -32.9, SNCA viab count 23.8µM! | IP6K1 conf inconclusive
CCOC(=O)[C@H]1CN(C(=O)COc2ccccc2)[C@]2(C)C(=O)N(CC3CC3)c3ccccc3[C@H]12	none
O=C(CCn1cccn1)N1C[C@H](c2cccc(F)c2F)[C@@H]2[C@H]1C1CCN2CC1	IP6K1 inh -32.7 | IP6K1 conf inactive
COc1cc2c(cc1OCc1ccccc1)N(C(=O)c1cc3ccccc3[nH]1)CC21CCN(C)CC1	SNCA expr inhib inconclusive, SNCA viab count inconclusive
Cc1ncsc1CCC(=O)N1C[C@@H](c2ccccc2)[C@@H]2[C@H]1C1CCN2CC1	SNCA expr inhib inconclusive
CN1CCN(C(=O)Cc2c[nH]c3ncc(-c4cccc(OC(F)(F)F)c4)cc23)CC1	IP6K1 inh -53.1, GPT2 inh inconclusive | IP6K1 conf inconclusive
